DT40 TDP1 no CPT: qHTS for Inhibitors of human tyrosyl-DNA phosphodiesterase 1 (TDP1): qHTS in cells in absence of CPT. DT40 Tdp1-/- hTDP1 cells, no CPT, ATP luminescence, 48 h. Potency, µM (titrated, usually from 46.2 µM), for the others: at the top dose activity change, negative = growth inhibition, hits mostly inhibitors. 420,000 compounds, 15% hits; also: potency is read from the fitted curve at half-maximal effect; nearly all actives have a fitted effect of over 55% in size
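Camptothecin absent (DMSO only). Human TDP1-complemented DT40 knockout cells, 400 cells/well, 37 °C for minimum 48 hr; ATP measured via CellTiter-Glo, 30 min dark incubation, luminescence.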
IL1B secr inh: qHTS for Inhibitors of Inflammasome Signaling: IL-1-beta AlphaLISA Primary Screen | 360,000 compounds, 4.7% hits | activity change, % at 57.5 µM | THP-1 LPS/ATP IL-1B secretion, AlphaLISA, 16 h; stronger effect = lower value; in the data active = activity change below about -50%; inconclusive = mostly about -30% to -49%
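THP-1 cells pretreated 1 hr with compounds (up to 57.5 uM final), then stimulated with LPS (250 ng/mL final) plus ATP (1.25 mM final); secreted IL-1B measured by AlphaLISA after 16 hr, decreased signal indicating inhibition.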
ALOX12 inh: Primary qHTS assay for inhibitors of human arachidonate 12S-lipoxygenase (ALOX12): Round 2 | Potency, µM (titrated, usually from 108 µM), for inactives: top-dose activity change, negative = inhibition, usual class: inhibitors | purified 12hLO, xylenol orange hydroperoxide absorbance | 580,000 compounds, 1.1% hits | Polyunsaturated fatty acid lipoxygenase ALOX12 (Homo sapiens), P18054; also: potency is read from the fitted curve at half-maximal effect
Target sequence (P18054 whole entry, looked up): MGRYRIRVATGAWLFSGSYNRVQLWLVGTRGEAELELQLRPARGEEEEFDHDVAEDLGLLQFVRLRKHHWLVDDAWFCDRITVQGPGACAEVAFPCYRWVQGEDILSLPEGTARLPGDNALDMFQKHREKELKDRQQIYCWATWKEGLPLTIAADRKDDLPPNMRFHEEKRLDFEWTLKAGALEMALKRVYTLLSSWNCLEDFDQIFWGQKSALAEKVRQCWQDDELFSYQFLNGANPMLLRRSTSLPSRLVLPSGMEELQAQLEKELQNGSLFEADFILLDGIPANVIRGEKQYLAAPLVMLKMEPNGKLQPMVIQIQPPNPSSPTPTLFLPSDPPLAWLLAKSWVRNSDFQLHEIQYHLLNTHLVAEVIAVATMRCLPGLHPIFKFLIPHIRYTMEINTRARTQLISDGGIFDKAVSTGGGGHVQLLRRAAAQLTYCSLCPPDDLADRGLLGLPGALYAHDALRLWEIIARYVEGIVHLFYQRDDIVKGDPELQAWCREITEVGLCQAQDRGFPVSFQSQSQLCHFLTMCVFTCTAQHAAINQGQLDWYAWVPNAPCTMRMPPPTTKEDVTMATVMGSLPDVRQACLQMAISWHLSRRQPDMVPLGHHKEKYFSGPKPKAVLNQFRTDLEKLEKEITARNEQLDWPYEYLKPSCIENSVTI
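Purified human 12hLO (150 nM final) in 25 mM Hepes, 0.01% Triton X-100, pH 7.0 was preincubated 15 min at room temperature with compound. Then 40 uM arachidonic acid was added, 30 min. Hydroperoxide was read by Fe-XO absorbance ratio 573/405 nm.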
DT40 TDP1 CPT: qHTS for Inhibitors of human tyrosyl-DNA phosphodiesterase 1 (TDP1): qHTS in cells in presence of CPT; AID 686979, 2013; 420,000 compounds, 12% hits; Potency, µM (highest dose often 46.2 µM), for the others: top-dose activity change, negative = growth inhibition, most hits filed as inhibitors; chicken DT40 Tdp1-/-;hTDP1 cells + 20 nM CPT, ATP luminescence, 48 h; also: potency is read from the fitted curve at half-maximal effect; nearly all actives have a fitted effect of over 55% in size
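Cell growth measured by CellTiter-Glo luminescence after a minimum 48 h, 37 C compound exposure with 20 nM CPT in Tdp1-knockout DT40 cells stably expressing hTDP1, seeded 400/well; qHTS titration format.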
HT1080-NT tox: qHTS for induction of synthetic lethality in tumor cells producing 2HG: qHTS for the HT-1080-NT fibrosarcoma cell line; HT-1080-NT fibrosarcoma viability, CellTiter-Glo ATP luminescence, 48 h; Potency, µM (series often up to 46.1 µM), inactives show top-dose activity, negative = less viability, usual class: cytotoxic; 360,000 compounds, 1.6% hits; AID 686970, 2013;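 also: NT is the 2HG producing partner of a matched IDH1 knockdown line; potency is read from the fitted curve at half-maximal effect; 0% = DMSO-treated cells and -100% = media-only wells without cells; nearly all actives have a fitted effect of over 55% in size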
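Viability by CellTiter-Glo luminescence after 48 h compound exposure at 37C of HT-1080-NT cells (750/well, RPMI, 5% FBS). % activity scaled between DMSO wells and medium-only wells, then curve-fitted and categorized by curve class.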
HT1080 IDH1KD tx: qHTS for induction of synthetic lethality in tumor cells producing 2HG: qHTS for the HT-1080-IDH1KD cell line; HT-1080 IDH1 knockdown viability, ATP luminescence, 48 h; Potency, µM (doses to about 46.1 µM), inactives show at the top dose activity, negative = toxicity, most hits filed as cytotoxic; 360,000 compounds, 2% hits;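 also: potency is read from the fitted curve at half-maximal effect; 0% = DMSO wells and -100% = cell-free medium wells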
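Luminescent ATP read-out (CellTiter-Glo, 10 min at room temperature) after 48 h compound exposure at 37 °C gave viability of IDH1-knockdown HT-1080 cells. Activity was normalised to DMSO and cell-free wells, then fitted as concentration-response curves.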
* hit, by the source's call; ? = inconclusive; . = not tested or not shown; [ ] = remark or other dose. This excerpt belongs to a sample that is enriched for hits. Unless noted, calls follow the shape of the dose curve; as a rule, active = well fitted curve in the direction sought with a large enough effect; inconclusive = small, poorly fitted or top-dose-only effect, or another doubt; inactive = no such curve, though single readings can be large; an effect the other way counts as inactive or inconclusive. Unless noted, % is scaled to controls: 0 for no effect and ±100 for the full control effect.

SMILES	DT40 TDP1 no CPT	IL1B secr inh	ALOX12 inh	DT40 TDP1 CPT	HT1080-NT tox	HT1080 IDH1KD tx
COc1ccc(S(=O)(=O)Nc2ccc3c(c2)N(C(C)=O)CCC3)cc1OC	?	-4.1	?	?	-1.1%	1.9%
CCOc1ccccc1Nc1nc2ccc(C)cc2n2cnnc12	-13.3%	0.0	8.3%	?	0.2%	3.1%
O=C1CCSc2ccc(C(=O)NOC3CCCCO3)cc2N1 (stereo not given)	.	.	-26.7%	.	.	.
COc1cc(C(=O)NCC(c2ccc(C)cc2)N2CCOCC2)cc(OC)c1OC (stereo not given)	.	.	8.0%	.	.	.
O=C(Cc1n[nH]c(=O)c2ccccc12)Nc1cccc(F)c1	.	.	9.5%	.	.	.
CCOC(=O)c1c(C)[nH]c(C)c1S(=O)(=O)N1CCC(C(=O)N2CCN(c3cccc(C)c3)C(C)C2)CC1 (stereo not given)	?	.	-23.6%	23.1µM*	.	.
Cc1ccc(C(c2cc(Cl)c3cccnc3c2O)N2CCN(C)CC2)cc1 (stereo not given)	?	44.6	.	?	?	?
O=C(NC(Cc1ccccc1)C(=O)Nc1ccc2c(c1)CCC2)c1ccco1 (stereo not given)	.	.	7.0%	.	.	.
COc1ccc2c(=O)c(-c3ccccc3OC)c(C)oc2c1	.	.	-54.2%	.	.	.
Cc1cc(N/N=C/c2ccc(F)cc2)nc(NCc2ccccc2)n1	11.6µM*	-96.5*	0.0%	8.2µM*	18.4µM*	16.4µM*
CC(=O)Nc1cc(-c2ccc(C(=O)NC3CC3)cc2)cn2c(-c3cccc(C(C)=O)c3)cnc12	23.1µM*	-19.2	?	?	14.6µM*	?
CCOC(=O)c1csc(NC(=O)CC[C@H]2NC(=O)c3ccccc3NC2=O)n1	.	.	35.2%	.	.	.
CCOC(=O)C1=CCN(S(=O)(=O)c2cccc(Cl)c2)C1c1cccc(F)c1 (stereo not given)	20.6µM*	?	-1.4%	20.6µM*	-13.8%	-9.1%
CCc1ccccc1NC(=O)COc1ccc2c(=O)c(Oc3cc(C)ccc3C)coc2c1	23.1µM*	5.3	-7.5%	18.4µM*	-2.8%	-9.8%
Cc1nn2c(c1-c1ccccc1OCc1ccccc1)N(C(=O)Cc1ccc3c(c1)OCO3)CCC2	.	.	-5.1%	.	.	.
COc1ccc(CNC(=O)C(C)N2C(=O)NC(c3ccccc3)(c3ccccc3)C2=O)cc1 (stereo not given)	2.3%	?	37.3%	-11.9%	-9.7%	0.0%
CN(Cc1ccccc1)C(=O)CC(c1ccccc1)c1cc(Cl)ccc1O (stereo not given)	20.6µM*	-29.1	-16.6%	23.1µM*	?	?
COc1ccccc1OCCN(C#N)c1nc(N(C)C)nc(N(C)C)n1	?	-77.3*	1.0%	20.6µM*	4.6%	2.4%
Cc1ccc(-c2ncc(C(=O)Nc3cc(F)ccc3F)c(-c3ccncc3)n2)cc1	.	.	-14.3%	.	.	.
CC(C)(C)OC(=O)N(CCc1ccccc1)Cc1ccccc1OCc1cccc(NC(=O)/C=C/c2ccccc2)c1	7.31µM*	-20.4	0.0%	9.2µM*	4.7%	13.9%
O=C(NCCc1c[nH]c2ccccc12)C(=O)NCC(c1ccco1)N1CCN(c2ccccc2F)CC1 (stereo not given)	23.1µM*	-2.2	.	?	-19.2%	-15.0%
O=C(NCc1ccccc1)c1ccc(CS(=O)(=O)c2ccccc2)o1	16.4µM*	-3.3	-2.1%	2.59µM*	0.7%	4.2%
Oc1ccc(Nc2ccnc(N3CC4CCC(C3)N4CC(F)(F)F)n2)cc1	.	.	3.6%[6.33 µM]	.	.	.
CCOC(=O)c1csc(NC(=O)CSc2nnnn2-c2ccc(OC)cc2)n1	?	26.0	6.3%	?	?	-3.9%[9.24 µM]
COc1ccc(OCc2nn3c(Cn4cnc5ccccc54)nnc3s2)cc1	?	2.3	-34.1%	20.6µM*	?	-22.3%
SMILES	DT40 TDP1 no CPT	IL1B secr inh	ALOX12 inh	DT40 TDP1 CPT	HT1080-NT tox	HT1080 IDH1KD tx
COc1ccccc1CCNC(=O)C(=O)NCC(c1ccco1)S(=O)(=O)c1ccc(C)cc1 (stereo not given)	?	.	?	20.6µM*	.	.
C[C@@H](c1ccccc1)N1C[C@H](COCc2ccccc2)Oc2cc(N3CC[C@H](N(C)C)C3)ccc2S1(=O)=O	?	-9.1	-23.0%	?	?	?
COc1c(C)cc(C(=O)C2CCCN(Cc3c(C)n(C)n(-c4ccccc4)c3=O)C2)cc1C (stereo not given)	-28.4%	20.1	-12.8%	-27.7%	-1.1%	1.4%
O=C(NCCC(F)(F)F)C1Cc2c(-c3ccccc3Oc3ccccc3)ccnc2O1 (stereo not given)	?	?	13.4%	-55.5%	-10.4%	-10.1%
Cc1cccc2sc(N(Cc3cccnc3)C(=O)CCS(=O)(=O)c3ccccc3)nc12	3.26µM*	.	?	2.91µM*	.	.
CCN(CC)C(=O)CSc1nc2c(sc(=S)n2-c2ccccc2)c(=O)n1-c1ccccc1OC	?	-6.3	0.0%	9.2µM*	-14.3%	-20.9%
CCOC(=O)c1[nH]c2ccc(OC)cc2c1NC(=O)CCN1CCC(C)CC1	-26.4%	9.9	?	-28.1%	2.5%	7.2%
COc1cccc(S(=O)(=O)N2CCCC(Cc3noc(-c4cnccn4)n3)C2)c1 (stereo not given)	.	.	3.0%	.	.	.
O=C(C1=C[C@H](c2ccc(Br)cc2)C[C@H](OCCCCO)O1)N1CCN(Cc2ccccc2)CC1	?	0.0	-27.6%	23.1µM*	?	-2.2%
CCc1ccc(NC(=O)c2cc(S(=O)(=O)N3CCCCCC3)ccc2F)cc1	18.4µM*	.	?	?	.	.
CCOc1cccc(C2c3c(oc4ccc(F)cc4c3=O)C(=O)N2CCc2ccc(OC)cc2)c1 (stereo not given)	?	.	2.8%	5.17µM*	.	.
Cc1ccc(-c2nc(N)nc(N)n2)c(C)c1	-4.5%	31.9	16.2%	3.3%	12.9%	8.3%
O=C(CSc1nnnn1C1CC1)c1ccc2c(c1)Cc1ccccc1-2	.	.	114.0%	.	.	.
Cc1ccc(N2C(=O)CS(=O)(=O)C23C(=O)N(Cc2cccc(F)c2)c2ccccc23)cc1Cl (stereo not given)	23.1µM*	.	-19.1%	23.1µM*	.	.
O=C(NC1CCN(c2nc3ncccc3o2)CC1)c1cccc(Cl)c1	.	.	25.3%	.	.	.
CSc1cccc(NC(=O)c2n[nH]c(=O)c3ccccc23)c1	.	.	5.5%	.	.	.
O=C(NCc1ccc2c(c1)OCO2)c1cc(-c2ccccn2)nc2ccccc12	?	-81.9*	0.1%	-27.5%	1.1%	-4.4%
CN(C)c1nc(-c2ccccc2)nnc1C(F)(F)F	8.5%	31.6	0.0%	4.5%	4.1%	4.6%[9.24 µM]
CCOc1cccc(C(=O)Nc2ccc(OCC)c3ncccc23)c1	.	.	-16.2%	.	.	.

Screens (PubChem BioAssay)
